Calls of active or inactive are those of the source. The rule behind the calls is not given here.
What follows are compounds tested against Protein kinase 7 (PK7), Plasmodium falciparum 3D7 (PF3D7_0213400) (UniProt Q7YTF7) (assay: inhibition of Plasmodium PK7 catalytic activity – biochemical, TCAMS antimalarial set, Kinase-Glo luminescence (AID 1159587)). Conditions: recombinant PfPK7, Kinase-Glo ATP depletion luminescence.
Protein kinase 7 (PK7), Plasmodium falciparum 3D7 (PF3D7_0213400), sequence (Q7YTF7 1-343): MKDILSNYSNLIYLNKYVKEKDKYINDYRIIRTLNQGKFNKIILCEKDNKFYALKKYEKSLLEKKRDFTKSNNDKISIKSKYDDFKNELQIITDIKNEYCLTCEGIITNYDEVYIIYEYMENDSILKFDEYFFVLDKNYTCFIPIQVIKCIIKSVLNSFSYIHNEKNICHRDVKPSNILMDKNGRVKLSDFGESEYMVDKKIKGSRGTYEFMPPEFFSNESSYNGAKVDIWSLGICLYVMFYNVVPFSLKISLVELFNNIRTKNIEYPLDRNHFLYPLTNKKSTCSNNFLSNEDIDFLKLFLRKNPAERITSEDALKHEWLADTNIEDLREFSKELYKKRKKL

outcome, inactive:
c1ccc(CCNCc2cccc(-c3ccc(CNc4ccc5ncccc5c4)cc3)c2)cc1, CC(C)(C)Oc1ccc(C[C@@H]2NC3(C(=O)N(Cc4ccc(Cl)c(Cl)c4)c4ccccc43)C3C(=O)N(c4ccc(Br)cc4)C(=O)C32)cc1 (stereo not given in full), CCOc1ccccc1CNc1nccc(NCCc2cn(C)c3ccccc23)n1, COc1ccc(CNCc2ccsc2)cc1-c1ccc(OC)c(S(=O)(=O)NCCN2CCCC2)c1, COC1CCC(C(=O)Nc2ccc(-c3cccc(-c4nc5c(C)cccc5[nH]4)c3)cc2)CC1 (stereo not given), CC(C)c1ccc(-c2noc(SCC(=O)N3CCCCC3C)n2)cc1 (stereo not given), COc1cc(OC)c(NC(=O)Nc2ccnc3ccccc23)cc1Cl, CCn1c2c(c(=N)c3ccccc31)CCC2, CC(=O)Nc1ccc(S(=O)(=O)Nc2c(C)cc(Cc3cnc(N)nc3N)cc2C)cc1, O=C(CCn1c2ccccc2c2ccccc21)NN=Cc1ccco1, COc1cc(CCN=C(N)/C=C/c2ccc(Cl)cc2)ccc1Cl, CC(C)CC(NC(=O)c1cccc(OCCN2CCOCC2)c1)C(=O)NC(/C=N/NC(=O)c1ccccc1)CCc1ccccc1 (stereo not given), O=C(/C=C/c1c(Cl)cccc1Cl)NC1CCC(CN2CCC(c3c[nH]c4ccncc34)CC2)CC1 (stereo not given), CN1CCC(Oc2ccc(CN3CC[C@H](NC(=O)c4ccc(F)c(F)c4)C3)c3ccccc23)C1 (stereo not given in full), O=C(/C=C/c1ccc2ccccc2c1)NCC1(c2ccc(-c3ccccc3)cc2)CCOCC1
